Records with an inconclusive call do not appear. Calls of active or inactive are those of the source. The call rests on the fitted dose curve; in most records, active means well fitted curve in the direction sought with a large enough effect; inconclusive means small, poorly fitted or top-dose-only effect, or another doubt; inactive means no such curve, though single readings can be large; an effect the other way counts as inactive or inconclusive.
Experiments:
[1] = biological target: Cytochrome P450 3A4 (Homo sapiens) (UniProt P08684); test: qHTS Assay for Inhibitors and Substrates of Cytochrome P450 3A4 (AID 884); further: series mostly up to about 57 µM; nearly all actives have a fitted effect of over 50% in size
Sequence of Cytochrome P450 3A4 (Homo sapiens) (P08684 whole entry, looked up): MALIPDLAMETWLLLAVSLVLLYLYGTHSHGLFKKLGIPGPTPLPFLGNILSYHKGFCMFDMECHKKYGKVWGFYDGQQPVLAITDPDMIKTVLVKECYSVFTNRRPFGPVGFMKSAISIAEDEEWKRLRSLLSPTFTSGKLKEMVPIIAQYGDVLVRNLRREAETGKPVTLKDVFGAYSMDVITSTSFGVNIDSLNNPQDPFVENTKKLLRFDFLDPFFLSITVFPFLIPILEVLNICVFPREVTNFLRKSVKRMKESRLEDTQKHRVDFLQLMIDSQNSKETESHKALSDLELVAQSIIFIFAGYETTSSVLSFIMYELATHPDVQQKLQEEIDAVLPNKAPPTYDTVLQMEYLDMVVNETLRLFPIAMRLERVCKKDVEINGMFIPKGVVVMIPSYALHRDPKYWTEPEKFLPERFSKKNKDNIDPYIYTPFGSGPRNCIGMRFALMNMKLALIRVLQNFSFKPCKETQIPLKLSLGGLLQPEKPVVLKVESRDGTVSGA
How it was run: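 Luminescent readout of luciferin produced by CYP3A4 (20 nM) dealkylation of Luciferin-PPXE, 25 uM (its KM). NADPH-driven reaction ran 60 min at RT after 10 min compound preincubation; data scaled to 57 uM ketoconazole as 100% inhibition.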

[2] = Cell Viability - LYMP2-001 (AID 921); further: series mostly up to about 92 µM; nearly all actives have a fitted effect of over 70% in size
How it was run: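 A lymphoblastoid cell line of human origin was treated with library compounds across a concentration series for 24 hours, and viable cell number was estimated from ATP-driven luciferase light output. Hill modeling gave AC50.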

[3] = MultiTox-Fluor Cytotoxicity Assay - LYMP1-001 - Dead Cells (AID 946);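 further: cells exposed to compound for 16 h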
How it was run: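 AC50 from Hill fit of concentration-response; data normalized to DMSO (basal) and 15 uM tetraoctylammonium bromide (100%). LYMP1-001 lymphoblastoid cells, 2500/well, 16 hr compound at 37 C; dead-cell protease fluorescence, Ex/Em 485/520.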

[4] = MultiTox-Fluor Cytotoxicity Assay - LYMP1-001 - Live Cells (AID 947)
[5] = Cell Viability - LYMP1-002 - Assay at 16 hr (AID 948)
How it was run: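 In this qHTS, lymphoblastoid LYMP1-002 cells (human) receive compounds for 16 hr at 37 C. Viability is taken from CellTiter-Glo ATP luminescence, and AC50 derives from standard Hill fits.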

[6] = MultiTox-Fluor Cytotoxicity Assay - LYMP1-002 - Live Cells (AID 955);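 further: cells exposed to compound for 16 hours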
How it was run: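 Cells were seeded at 2500 per well and incubated 5 hr. Compounds were then added for 16 hr at 37 C, followed by MultiTox-Fluor reagent for 60 min at room temperature and fluorescence reading of viable-cell protease signal.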

[7] = MultiTox-Fluor Cytotoxicity Assay - LYMP1-002 - Dead Cells (AID 960);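 further: cells exposed to compound for 16 h at 37 °C; nearly all actives have a fitted effect of over 60% in size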
How it was run: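 Cells were plated, rested 5 hr, then treated with compound dilution series for 16 hr at 37 C. After adding substrate reagent and 60 min at room temperature, dead-cell protease fluorescence gave concentration-response curves fitted by the Hill equation.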

[8] = MultiTox-Fluor Cytotoxicity Assay - LYMP1-003 - Dead Cells (AID 961);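 further: cells exposed to compound for 16 h at 37 °C; nearly all actives have a fitted effect of over 70% in size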
How it was run: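 Human lymphoblastoid LYMP1-003 cells (2500/well) were treated with compounds for 16 hr at 37 C in complete medium. Dead-cell protease release was read by bis-AAF-R110 fluorescence (Ex/Em 485/520). AC50 came from Hill fits, normalized to DMSO and 15 uM tetraoctylammonium bromide.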

[9] = MultiTox-Fluor Cytotoxicity Assay - LYMP1-003 - Live Cells (AID 962);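 further: cells exposed to compound for 16 hours at 37 °C; cytotoxic hits lower the live-cell protease signal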
How it was run: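 Acute cytotoxicity is scored as a drop in live-cell protease activity in human lymphoblastoid LYMP1-003 cells after 16 hr compound exposure at 37 C. AC50 values come from Hill-equation modelling of concentration-response data.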

[10] = Cell Viability - LYMP1-003 - Assay at 24 hr (AID 963)
How it was run: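 Cytotoxicity is scored as a concentration-dependent fall in ATP-linked luciferase signal in human lymphoblastoid LYMP1-003 cells treated 24 hr at 37 C in complete culture medium.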

[11] = Cell Viability - LYMP1-003 - Assay at 40 hr (AID 964); further: series mostly up to about 92 µM; nearly all actives have a fitted effect of over 60% in size
How it was run: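 Luminescent ATP signal (CellTiter-Glo) served as the viability read-out after 40 hr compound treatment of human lymphoblastoid LYMP1-003 cells at 37 C. Decreases in ATP were fitted with the Hill equation to give AC50.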

[12] = Cell Viability - LYMP2-003 (AID 965);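 further: cells exposed to compounds for 24 h before reading; nearly all actives have a fitted effect of over 50% in size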
How it was run: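 qHTS, human lymphoblastoid line, 2500 cells/well, complete medium. 24 h drug, 37 C. ATP-based luminescent readout; Hill-fit AC50.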

[13] = Cell Viability - LYMP2-004 (AID 966); further: nearly all actives have a fitted effect of over 65% in size
How it was run: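 qHTS cytotoxicity: human lymphoblastoid line, 24 hr compound treatment, 37 C, complete medium. Viability read as cellular ATP via luciferase luminescence; tetraoctylammonium bromide served as positive control.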

[14] = Cell Viability - LYMP2-005 (AID 967); further: series mostly up to about 92 µM
How it was run: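 Luciferase-based ATP quantitation served as the viability measure in human lymphoblastoid LYMP2-005 cells exposed to test compounds for 24 h at 37 C in complete culture medium. Potency (AC50) was obtained by fitting concentration-response curves with the Hill equation.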

[15] = Cell Viability - LYMP2-009 (AID 968); further: series mostly up to about 92 µM; nearly all actives have a fitted effect of over 55% in size
[16] = Cell Viability - LYMP2-011 (AID 969); further: nearly all actives have a fitted effect of over 60% in size
How it was run: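 In this qHTS cytotoxicity format, compounds are tested across concentrations on human lymphoblastoid cells in complete medium for 24 hours at 37 C. Viability is taken as cellular ATP measured by luciferase luminescence.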

[17] = Cell Viability - LYMP2-013 (AID 970); further: series mostly up to about 92 µM; nearly all actives have a fitted effect of over 55% in size
How it was run: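 Cytotoxicity is scored as a concentration-dependent drop in intracellular ATP in human lymphoblastoid cells after 24 hr compound exposure at 37 C. ATP is quantified by luciferase luminescence, and AC50 values come from Hill-equation modeling.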

[18] = Cell Viability - LYMP2-015 (AID 971); further: nearly all actives have a fitted effect of over 55% in size
How it was run: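 Cells are seeded at 2500 per well and incubated 5 hr at 37 C. Compounds are added across a concentration series for 24 hr at 37 C. CellTiter-Glo is added, and luminescence is read after 30 min at room temperature.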

[19] = Cell Viability - LYMP2-017 (AID 972); further: series mostly up to about 92 µM; nearly all actives have a fitted effect of over 55% in size
How it was run: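 Cytotoxicity is scored as a concentration-dependent drop in cellular ATP in a human lymphoblastoid line after 24 hr treatment at 37 C. Values are AC50s from Hill-equation modelling.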

[20] = Cell Viability - LYMP2-019 (AID 973); further: nearly all actives have a fitted effect of over 55% in size
How it was run: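 Cytotoxicity is scored as a concentration-dependent drop in cellular ATP after cells (2500/well) receive compound for 24 hr at 37 C. Tetraoctylammonium bromide serves as positive control.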

[21] = Cell Viability - LYMP2-021 (AID 974)
How it was run: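 Loss of cellular ATP, measured with a luciferase-based CellTiter-Glo readout, serves as the toxicity signal in human lymphoblastoid cells treated for 24 hours at 37 C. Potency is reported as AC50 from a standard Hill model.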

[22] = Cell Viability - LYMP2-023 (AID 975)
How it was run: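 Steps: seed 2500 human lymphoblastoid cells per well, incubate 5 hr at 37 C, add compound for 24 hr at 37 C, add CellTiter-Glo, hold 30 min at room temperature, read luminescence. AC50 derived by Hill modelling.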

[23] = Cell Viability - LYMP2-025 (AID 976); further: series mostly up to about 92 µM
How it was run: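 Acute cytotoxicity is scored as a concentration-dependent fall in intracellular ATP, measured by luciferase luminescence, in human lymphoblastoid LYMP2-025 cells exposed to compound for 24 hours at 37 C. AC50 values come from standard Hill fits.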

[24] = Cell Viability - LYMP2-002 (AID 977);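 further: series mostly up to about 92 µM; compound exposure lasted 24 h at 37 °C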
How it was run: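 Human lymphoblastoid cells, 2500/well, complete medium; 5 h 37 C settle; compound 24 h 37 C; CellTiter-Glo, 30 min RT; luminescence. Decrease in ATP = cytotoxicity; AC50 via Hill equation.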

Measured: Potency

CCCOC(=O)c1ccccc1C(=O)OCCC
inactive: [1] | [2] | [3] | [4] | [5] | [6] | [7] | [8] | [9] | [10] | [11] | [12] | [13] | [14] | [15] | [16] | [17] | [18] | [19] | [20] | [21] | [22] | [23] | [24]

From PubChem BioAssay (NCATS)
